# Data reported in PubChem BioAssay (Tox21).
# Results filed as inconclusive are left out. Where a call stands in place of a potency, no number is given. Calls of active or inactive are those of the source. The call rests on the fitted dose curve.
# Molecular target: Thyrotropin receptor (Homo sapiens) (UniProt P16473)
# Experiment: qHTS assay to identify small molecule agonists of the thyroid stimulating hormone receptor (TSHR) signaling pathway (AID 1224843); further: nearly all actives have a fitted effect of over 45% in size
# Settings: TSHR-HEK293 cells, cAMP HTRF, agonist mode, 30 min; series mostly up to 92.4 µM
# From the text: National Center for Advancing Translational Sciences [NCATS]
# NIH Chemical Genomics Center [NCGC]
# U.S. Environmental Protection Agency [EPA]
# National Institutes of Environmental Health Sciences [NIEHS]
# National Toxicology Program [NTP]
# U.S. Food and Drug Administration [FDA]
# TSHR is the receptor for thyrotropin (thyroid stimulating hormone or TSH), a member of the glycoprotein hormone family. TSH is released by the anterior pituitary gland and is the main regulator of thyroid gland growth and development. Upon binding circulating thyrotropin, a G-protein signal cascade activates adenylyl cyclase and […] cAMP concentration is increased. cAMP is a key second messenger involved extensively in cellular signal transduction pathways associated with the majority of G-protein coupled receptors (GPCRs). The activation of these GPCRs by neurotransmitters, lipids, nucleotides, peptides and hormones results in the activation or the inhibition of plasma membrane-bound adenylate cyclase through heterotrimeric G-proteins. A cell-based TSHR assay was used to screen the Tox21 10K library for compounds that can modulate TSHR in agonist mode.
# Tox21 Assay Protocol Summary:
# TSHR-Hek293 cells were dispensed at 800 cells/4uL/well in 1536-well white plates using a Multidrop dispenser. […] The plates were incubated at room temperature for 30 min. 2.5 ul/well of cAMP-d2 and 2.5ul/well of anti-cAMP-cryptate was added respectively into the assay plates using a Flying Reagent Dispenser. After 1 hr incubation at room temperature, the fluorescence intensity in the plates was measured using an Envision plate reader. Each test compound was measured at 15 concentrations and in triplicates.
# Sequence of Thyrotropin receptor (Homo sapiens) (P16473 whole entry, looked up): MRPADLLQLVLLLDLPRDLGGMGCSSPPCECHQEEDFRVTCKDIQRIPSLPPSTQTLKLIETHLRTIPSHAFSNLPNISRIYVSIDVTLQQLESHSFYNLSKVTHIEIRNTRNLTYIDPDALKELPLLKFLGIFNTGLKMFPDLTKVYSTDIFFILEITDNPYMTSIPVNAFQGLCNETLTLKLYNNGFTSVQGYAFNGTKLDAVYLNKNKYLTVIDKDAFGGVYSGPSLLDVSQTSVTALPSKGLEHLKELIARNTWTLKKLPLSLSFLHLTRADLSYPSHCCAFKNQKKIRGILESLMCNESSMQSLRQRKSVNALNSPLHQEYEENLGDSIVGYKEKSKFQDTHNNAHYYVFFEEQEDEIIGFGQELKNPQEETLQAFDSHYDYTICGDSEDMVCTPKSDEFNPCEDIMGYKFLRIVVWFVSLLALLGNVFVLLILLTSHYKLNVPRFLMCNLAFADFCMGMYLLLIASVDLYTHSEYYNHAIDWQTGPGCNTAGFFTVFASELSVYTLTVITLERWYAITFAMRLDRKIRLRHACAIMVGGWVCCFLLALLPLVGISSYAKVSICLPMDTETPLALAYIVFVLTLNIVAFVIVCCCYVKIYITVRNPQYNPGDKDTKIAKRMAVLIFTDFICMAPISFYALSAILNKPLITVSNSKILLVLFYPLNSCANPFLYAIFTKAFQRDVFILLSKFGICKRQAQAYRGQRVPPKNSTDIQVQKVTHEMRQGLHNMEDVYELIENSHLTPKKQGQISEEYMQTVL
row,Structure (SMILES),Potency
1,O=C(O)CCCc1c[nH]c2ccccc12,inactive
2,CC(C)(C)C1(CCc2ccc(Cl)cc2)CO1 (stereo not given),inactive
3,CCCCCCC(O)CCOC(C)=O (stereo not given),inactive
4,C=C(C)C(=O)OCCC(F)(F)C(F)(F)C(F)(F)C(F)(F)C(F)(F)C(F)(F)F,inactive
5,O=CNNC=O,inactive
6,Cc1ccc(N(CCO)CCO)cc1,inactive
7,Cc1ccc(Cl)cc1N,inactive
8,O=NN(CCCl)C(=O)NCCCl,inactive
9,CCSC(=O)N(CC)CC,inactive
10,Cc1cccc(C)c1NC(=O)c1cc(S(N)(=O)=O)c(Cl)cc1O,inactive
11,COc1ccc(N)c([N+](=O)[O-])c1,inactive
12,COC(CC(C)CCCC(C)(C)O)OC (stereo not given),inactive
13,O=C(O)c1cccc(C[C@@H]2COc3ccc(OCc4nc5cc(F)ccc5s4)cc3[C@@H]2O)c1,inactive
14,COc1cc(NS(=O)(=O)c2ccc(N)cc2)nc(C)n1,inactive
15,Cc1ccc(N(CC2=NCCN2)c2cccc(O)c2)cc1,inactive
16,CC1C(C)(C)C2=C(C(=O)CCC2)C1(C)C (stereo not given),inactive
17,COc1ccc(C)cc1,inactive
18,SCCc1cnccn1,inactive
19,CCCC(=O)OC(=O)CCC,inactive
20,CC1=C2[C@@H]([C@H](C)CC[C@H]2/C=C(\C)C(=O)O)[C@H](O)C1,inactive

row,Structure (SMILES),Potency
1,CC1CCC(C(C)CS)CC1S (stereo not given),inactive
2,COC(=O)CC(C(C)=O)C(=O)OC (stereo not given),inactive
3,CC(=O)c1ccc[nH]1,inactive
4,C=CC(=O)NC(C)C,inactive
5,CCCCOCCOC(=O)c1cccnc1,inactive
6,Cc1cc(CCCOc2c(C)cc(-c3noc(C(F)(F)F)n3)cc2C)on1,inactive
7,CCOC(=O)c1c(N)sc2c1CCN(Cc1ccccc1)C2,inactive
8,Nc1nc2ccc(OC(F)(F)F)cc2s1,inactive
9,CC(=O)C(=O)CC(C)C,inactive
10,O=C(O)CO,inactive
11,CC[C@H]1OC(=O)[C@H](C)[C@@H](O[C@H]2C[C@@](C)(OC)[C@@H](O)[C@H](C)O2)[C@H](C)[C@@H](O[C@@H]2O[C@H](C)C[C@H](N(C)C)[C@H]2O)[C@](C)(O)C[C@@H](C)C(=O)[C@H](C)[C@@H](O)[C@]1(C)O,inactive
12,CCCCCc1ccco1,inactive
13,CCC(C)(C)C(=O)O,inactive
14,CC(=O)OCC1=C(C(=O)O)N2C(=O)[C@@H](NC(=O)CSc3ccncc3)[C@H]2SC1,inactive
15,O=c1[nH][nH]c(=O)c2cc([N+](=O)[O-])ccc12,inactive
16,CCCCCCCCCCCCCCCCCC(=O)OCC(CC)CCCC (stereo not given),inactive
17,C[C@@H]1[C@H](O)[C@@H](C)/C=C/C=C\C=C\C=C\C=C\C=C\C=C\[C@H](O[C@@H]2O[C@H](C)[C@@H](O)[C@H](N)[C@@H]2O)C[C@@H]2O[C@](O)(C[C@@H](O)C[C@@H](O)[C@H](O)CC[C@@H](O)C[C@@H](O)CC(=O)O[C@H]1C)C[C@H](O)[C@H]2C(=O)O (stereo in doubt),inactive
18,CC(C)C1CCC(C(=O)N[C@H](Cc2ccccc2)C(=O)O)CC1 (stereo not given in full),inactive
19,COC(=O)c1sccc1S(N)(=O)=O,inactive
20,O=C(O)CCS,inactive
